16 molecules from PubChem BioAssay can be followed below.

The nature of assay [1]: Wnt pathway potentiators raising nuclear beta-catenin – imaging, WNT3A-conditioned medium, mouse C2C12, NPC library, primary screen (AID 1117326). Also: reference of the scale not given here. To be noted: stronger effect = higher value.
The nature of assay [2]: stimulators of insulin release from INS-1E, primary screen, cell-based, 5 mM glucose, NPC library (AID 1117329;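 active = compound raises insulin release from rat beta cells at 5 mM glucose, no numeric limit stated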; also: reference of the scale not given here). To be noted: rat INS-1E insulin secretion, at 10 µM, stronger effect = higher value.
A short description of assay [3]: growth inhibition of GSK3B-pretreated HCT116 cells – cell-based, CellTiter-Glo, 0.2 to 20 µM (AID 1117336;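 active = compounds lowering colon cancer cell viability after pretreatment blocking the GSK3B kinase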). To be noted: HCT116 viability after GSK3B inhibitor, at 20 µM, stronger effect = higher value.
Assay [4] in a line: inhibition of endothelial tube formation, primary screen, imaging, VEGF stimulated, CD31 staining, tube area, NPC library (AID 1117340;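 active = compound that reduces growth-factor-driven endothelial tube area in a mixed cell culture, no cutoff stated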). To be noted: VEGF-stimulated ADSC/ECFC co-culture, at 10 µM, stronger effect = higher value.
A short description of assay [5]: GLP1 release stimulators, primary, NCI-H716, NPC library (AID 1117341;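 active = compound raises GLP1 secretion from the human gut endocrine cells, with no numeric limit stated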; also: reference of the scale not given here). The settings on record: NCI-H716 cells, at 10 µM, stronger effect = higher value.
A short description of assay [6]: HCT116 colon cancer cell growth inhibition, primary screen, CellTiter-Glo luminescence, NPC library (AID 1117342;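 active = compounds that lower survival of HCT116 colon cancer cells in the luminescence readout, no numeric limit stated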). To be noted: at 20 µM (top of the series). A general note: ATP-based viability assays read luminescence as a measure of living cells.
A short description of assay [7]: reduced SW480 viability measured with CellTiter-Glo, NPC library, primary (AID 1117343;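 active = compounds that lower viability of the colon cancer cells in the luminescence readout, with no numeric limit stated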). The settings on record: CellTiter-Glo luminescence; at 20 µM (top of the series).
Assay [8] is described as follows: NPC library primary testing for decreased DLD-1 cell viability via CellTiter-Glo (AID 1117346;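 active = compounds that lower survival of DLD-1 colon cancer cells in the luminescence readout, no cutoff given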). The settings on record: DLD-1 viability, CellTiter-Glo luminescence; at 20 µM (top of the series).

Calls of active or inactive are those of the source. Rule as the data show it, unless noted: active = nuclear beta-catenin stimulation mostly above about 4.2% (no sharp cut-off); inactive = mostly below about 10%.

With `Cc1cccc(C)c1NC(=O)CN1CCCC1`, the nuclear beta-catenin stimulation is -0.4% (inactive) in assay [1] (at 10 µM) and 0.7% in assay [1] (stimulation, at 2 µM). For the same molecule, the insulin secretion stimulation in assay [2] was 0.6% (inactive). Further, the viability decrease in assay [3] is 4.2% (inactive). Further, the tube area decrease in assay [4] is -6.7% (inactive). Moreover, the GLP1 secretion stimulation in assay [5] is 1.1% (inactive). In addition, the inhibition of viability in assay [6] is 37.9% (inactive). Further, the viability decrease (inhibition) in assay [7] is 3.5% (inactive); in assay [8], 2.4% (inactive).

For `C[C@@H](N)C(=O)O`, the nuclear beta-catenin stimulation in assay [1] (at 10 µM) was 1.4% (inactive); in assay [1] (stimulation, at 2 µM), 0%. Also, the insulin secretion stimulation in assay [2] is -2.7% (inactive). In addition, the viability decrease in assay [3] was 9% (inactive). Moreover, the tube area decrease in assay [4] was 15.4% (inactive). Further, in assay [5], the GLP1 secretion stimulation is 5.9% (inactive). Further, the inhibition of viability in assay [6] is 11.2% (inactive). The values for the viability decrease (inhibition) in assay [7] and in assay [8] were 44.4% (inactive) and 20.8% (inactive), respectively.

For the molecule `CCN(CC)CCN`, the nuclear beta-catenin stimulation in assay [1] (at 10 µM) was 0.4% (inactive); in assay [1] (stimulation, at 2 µM), -1.7%. Besides, in assay [2], the insulin secretion stimulation was 1.7% (inactive). Moreover, the viability decrease in assay [3] is -6% (inactive). For the same molecule, the tube area decrease in assay [4] is 5.8% (inactive). Moreover, the GLP1 secretion stimulation in assay [5] was -1% (inactive). In assay [6], the inhibition of viability is -0.4% (inactive). The results for the viability decrease (inhibition) in assay [7] and in assay [8] were 1.2% (inactive) and -10.7% (inactive), respectively.

Take `O=C(CCC1CCN(Cc2ccccc2)CC1)c1ccc2c(c1)NCCCC2`: the nuclear beta-catenin stimulation in assay [1] (at 10 µM) is 3.2% (inactive); in assay [1] (stimulation, at 2 µM), 3.5%. Besides, in assay [2], the insulin secretion stimulation is 4.2% (inactive). In assay [3], the viability decrease is 53.5% (active). Besides, in assay [4], the tube area decrease was 12.9% (inactive). The GLP1 secretion stimulation in assay [5] was 4.3% (inactive). In assay [6], the inhibition of viability is 81.9% (active). Also, the results for the viability decrease (inhibition) in assay [7] and in assay [8] were 93.9% (active) and 62.1% (active), respectively.

Regarding `C/C(=N\O)c1ccc(OCC(=O)N2CCCCC2)cc1`, the nuclear beta-catenin stimulation in assay [1] (at 10 µM) is 0.1% (inactive); in assay [1] (stimulation, at 2 µM) it was -1.1%. In addition, the insulin secretion stimulation in assay [2] is 3.05% (inactive). Also, the viability decrease in assay [3] was 17.3% (inactive). The tube area decrease in assay [4] is -6.2% (inactive). Moreover, the GLP1 secretion stimulation in assay [5] is 0.1% (inactive). Moreover, the inhibition of viability in assay [6] is 13.8% (inactive). For the same molecule, the values for the viability decrease (inhibition) in assay [7] and in assay [8] were -2.5% (inactive) and -0.4% (inactive), respectively.

As to `CCOC(=O)N1CCC(n2c(=O)[nH]c3cc(Cl)ccc32)CC1`, the nuclear beta-catenin stimulation was -2.8% (inactive) in assay [1] (at 10 µM) and -0.2% in assay [1] (stimulation, at 2 µM). The insulin secretion stimulation in assay [2] was -5.2% (inactive). For the same molecule, in assay [3], the viability decrease was 15.6% (inactive). The tube area decrease in assay [4] is 14.4% (inactive). For the same molecule, in assay [5], the GLP1 secretion stimulation is -8.8% (inactive). For the same molecule, the inhibition of viability in assay [6] is 49.4% (inactive). Further, the viability decrease (inhibition) was 19.8% (inactive) in assay [7] and 0.5% (inactive) in assay [8].

As to `O=C(OCC(O)CO)c1ccccc1Nc1ccnc2c(C(F)(F)F)cccc12` (centres undefined), the nuclear beta-catenin stimulation was 1% (inactive) in assay [1] (at 10 µM) and 0.5% in assay [1] (stimulation, at 2 µM). Moreover, the insulin secretion stimulation in assay [2] is -0.3% (inactive). The viability decrease in assay [3] was -37% (inactive). Further, the tube area decrease in assay [4] was -5.3% (inactive). Also, the GLP1 secretion stimulation in assay [5] is 4.1% (inactive). The inhibition of viability in assay [6] was 12% (inactive). The values for the viability decrease (inhibition) in assay [7] and in assay [8] were 30.4% (inactive) and -17.2% (inactive), respectively.

Consider `C[C@@H]1CCC[C@H](C)N1CCCC(O)(c1ccccc1)c1ccccn1` (some centres undefined), for which the nuclear beta-catenin stimulation in assay [1] (at 10 µM) is 1% (inactive); in assay [1] (stimulation, at 2 µM), 0%. Further, the insulin secretion stimulation in assay [2] is 2.6% (inactive). The viability decrease in assay [3] was -50.8% (inactive). In addition, the tube area decrease in assay [4] was 12.8% (inactive). Moreover, the GLP1 secretion stimulation in assay [5] is 1.3% (inactive). The inhibition of viability in assay [6] was -3.7% (inactive). In addition, the viability decrease (inhibition) is 14.7% (inactive) in assay [7] and -14.8% (inactive) in assay [8].

With `CSCC[C@H](N)C(=O)O`, the nuclear beta-catenin stimulation was 1.9% (inactive) in assay [1] (at 10 µM) and 1.3% in assay [1] (stimulation, at 2 µM). The insulin secretion stimulation in assay [2] is 0.5% (inactive). Also, the viability decrease in assay [3] was -8.1% (inactive). The tube area decrease in assay [4] was 2.3% (inactive). The GLP1 secretion stimulation in assay [5] was -2.6% (inactive). The inhibition of viability in assay [6] is 0.5% (inactive). For the same molecule, the viability decrease (inhibition) was 0.4% (inactive) in assay [7] and -6% (inactive) in assay [8].

For the molecule `Cc1oc(-c2ccccc2)nc1CCC(=O)c1ccc(CC2SC(=O)NC2=O)cc1` (centres undefined), the nuclear beta-catenin stimulation in assay [1] (at 10 µM) was 3.2% (inactive); in assay [1] (stimulation, at 2 µM), -0.4%. Moreover, the insulin secretion stimulation in assay [2] was 3.5% (inactive). Also, the viability decrease in assay [3] is 97.3% (active). The tube area decrease in assay [4] was 9.6% (inactive). Also, the GLP1 secretion stimulation in assay [5] is 12.7% (inactive). The inhibition of viability in assay [6] is 95.4% (active). Besides, the viability decrease (inhibition) was 120% (active) in assay [7] and 96.5% (active) in assay [8].

Consider `COc1cc(O)cc(O)c1`, for which the nuclear beta-catenin stimulation in assay [1] (at 10 µM) is 1.6% (inactive); in assay [1] (stimulation, at 2 µM), -0.2%. Besides, in assay [2], the insulin secretion stimulation was 4.5% (inactive). For the same molecule, the viability decrease in assay [3] is -4.6% (inactive). The tube area decrease in assay [4] was 10.6% (inactive). The GLP1 secretion stimulation in assay [5] is -9.8% (inactive). Further, the inhibition of viability in assay [6] is 7.93% (inactive). The viability decrease (inhibition) in assay [7] is 4% (inactive); in assay [8] it was -9.1% (inactive).

In the case of `O=C(O)c1ccc(OCCCOc2ccc(C(=O)O)cc2)cc1`, the nuclear beta-catenin stimulation in assay [1] (at 10 µM) is 1.9% (inactive); in assay [1] (stimulation, at 2 µM), 0.7%. Moreover, the insulin secretion stimulation in assay [2] is 3.2% (inactive). For the same molecule, the viability decrease in assay [3] was -0.8% (inactive). In addition, the tube area decrease in assay [4] was -2.8% (inactive). In addition, the GLP1 secretion stimulation in assay [5] was -1.8% (inactive). The inhibition of viability in assay [6] is -0.8% (inactive). Further, the viability decrease (inhibition) in assay [7] was 5.3% (inactive); in assay [8] it was -6.3% (inactive).

Regarding `CNC(=O)c1cnn(-c2nc(N)c3ncn([C@@H]4O[C@H](CO)[C@@H](O)[C@H]4O)c3n2)c1`, the nuclear beta-catenin stimulation was 2.6% (inactive) in assay [1] (at 10 µM) and 4.8% in assay [1] (stimulation, at 2 µM). The insulin secretion stimulation in assay [2] was -0.3% (inactive). Moreover, in assay [3], the viability decrease was 3.8% (inactive). In addition, the tube area decrease in assay [4] was 20.4% (inactive). Further, the GLP1 secretion stimulation in assay [5] is 4.6% (inactive). In assay [6], the inhibition of viability was 1% (inactive). The viability decrease (inhibition) was 6.8% (inactive) in assay [7] and -13.2% (inactive) in assay [8].

In the case of `CC(C(=O)O)c1ccc(/C=C2\CCCCC2=O)cc1` (centres undefined), the nuclear beta-catenin stimulation in assay [1] (at 10 µM) is 0% (inactive); in assay [1] (stimulation, at 2 µM), -1.5%. Further, the insulin secretion stimulation in assay [2] was 0% (inactive). For the same molecule, in assay [3], the viability decrease is 5.4% (inactive). In addition, in assay [4], the tube area decrease was 0.5% (inactive). For the same molecule, in assay [5], the GLP1 secretion stimulation is 2.1% (inactive). Moreover, the inhibition of viability in assay [6] is -19.6% (inactive). Besides, the viability decrease (inhibition) was 25.5% (inactive) in assay [7] and -23.7% (inactive) in assay [8].

Consider `C/C(=C1\CCOC(=O)S1)N(C=O)Cc1cnc(C)nc1N`, for which the nuclear beta-catenin stimulation was -0.3% (inactive) in assay [1] (at 10 µM) and 0.1% in assay [1] (stimulation, at 2 µM). For the same molecule, the insulin secretion stimulation in assay [2] is 4.7% (inactive). For the same molecule, the viability decrease in assay [3] was -6.1% (inactive). Moreover, the tube area decrease in assay [4] was -16.6% (inactive). The GLP1 secretion stimulation in assay [5] is 8.1% (inactive). In addition, the inhibition of viability in assay [6] is 19.8% (inactive). The viability decrease (inhibition) in assay [7] was 3.7% (inactive); in assay [8], 1.5% (inactive).

`O=C(CN1CCNCC1)NC1CCCCC1`: the nuclear beta-catenin stimulation in assay [1] (at 10 µM) is -0.7% (inactive); in assay [1] (stimulation, at 2 µM), 0.3%. For the same molecule, the insulin secretion stimulation in assay [2] is 5% (inactive). Moreover, in assay [3], the viability decrease was -3.9% (inactive). In assay [4], the tube area decrease is 13.7% (inactive). Besides, the GLP1 secretion stimulation in assay [5] was 1% (inactive). Moreover, in assay [6], the inhibition of viability is 7.2% (inactive). The values for the viability decrease (inhibition) in assay [7] and in assay [8] were 16.3% (inactive) and 4.5% (active), respectively.
